One test deals with C6orf105. Nature of the test: pooled miR-30 sensor sort-seq; sequence = guide strand. Conditions: shRNA.
In turn, TTGTAGAGAAAGAGGATCCAGA had a sensor-assay potency score (higher = more potent) of -0.578.

TAAGTATCACTCTCTGTCCCTC returned a sensor-assay potency score (higher = more potent) of -0.473.

On to TTAAGTATCACTCTCTGTCCCT, for which the sensor-assay potency score (higher = more potent) worked out at 0.33.

Take TATCACTCTCTGTCCCTCCTAC: the sensor-assay potency score (higher = more potent) worked out at 0.281.

As to TTAAATTTAAGTATCACTCTCT, the sensor-assay potency score (higher = more potent) amounted to 1.11.

In turn, TATATTTCCACCTTGCACCATT returned a sensor-assay potency score (higher = more potent) of -0.555.

As to TCTTTTCAGCACATCATCCAGG, the sensor-assay potency score (higher = more potent) was -0.0678.

For TCTCCAAGTAGGTAGATGCTGG, the sensor-assay potency score (higher = more potent) was -0.762.

For the sequence TTCTTTTCAGCACATCATCCAG, the sensor-assay potency score (higher = more potent) is -1.18.

Turning to TAATTGAGGAAAGTATACCAGC, the sensor-assay potency score (higher = more potent) is -0.629.

Sequence TTCAGCACATCATCCAGGCAGG displayed a sensor-assay potency score (higher = more potent) of -0.972.

The target of another test is C6orf118. The description is as above. Conditions: shRNA.
TTCAGGTACCTGAACAGCGGGG gave a sensor-assay potency score (higher = more potent) of -1.06.

Sequence TTGTATAGCTTCATGCTCTATG returned a sensor-assay potency score (higher = more potent) of 0.444.

For the sequence TTACACAGGGTCTTCACTCCTG, the sensor-assay potency score (higher = more potent) turned out to be 0.491.

For TTAAGAACTAGTATTGTTGTAA, the sensor-assay potency score (higher = more potent) came out at 0.558.

TGAAATTCCAGTATGAACCAAA: the sensor-assay potency score (higher = more potent) is -0.164.

Sequence TCTCAGATGATTCTGATCGTTC registered a sensor-assay potency score (higher = more potent) of -0.778.

In turn, TTGCTTGGCGAGCACTTCCTTC yielded a sensor-assay potency score (higher = more potent) of -1.21.

On to TACACAGGGTCTTCACTCCTGG, for which the sensor-assay potency score (higher = more potent) was -0.203.

As for TATGTTTCTCAGATGATTCTGA, the sensor-assay potency score (higher = more potent) stood at 0.578.

The sequence TTTTACTAGAGATTAAAGCTGA gave a sensor-assay potency score (higher = more potent) of 0.127.

With TAGAGGTAGACGTCCTCCCGGT, the sensor-assay potency score (higher = more potent) was -0.61.

Another test deals with C6orf145. Described as above. Conditions: shRNA.
In turn, TGGATTACTAAACATCCCCTGC gave a sensor-assay potency score (higher = more potent) of -0.823.

As to ATTTTTTAACACCTGATCCAGA, the sensor-assay potency score (higher = more potent) is -0.814.

With TATTTGCTAAACAAAATCCATT, the sensor-assay potency score (higher = more potent) is -1.51.

As to TATACTGTGGTCAATAACTATT, the sensor-assay potency score (higher = more potent) is -1.52.

TTGACTGGACTTTGAAAGCTGG showed a sensor-assay potency score (higher = more potent) of -0.406.

TTATCTAGTCGGCAATGCCTTC registered a sensor-assay potency score (higher = more potent) of -1.25.

TCAATAACTATTGTTTCGGTAT had a sensor-assay potency score (higher = more potent) of -0.234.

For TCGTTAGTAGACACTGAGCAGA, the sensor-assay potency score (higher = more potent) is -0.734.

Sequence TATGATCGTCTTCAGCAGCTTC came in with a sensor-assay potency score (higher = more potent) of -1.

In turn, TTACTAAACATCCCCTGCCTGT registered a sensor-assay potency score (higher = more potent) of -0.858.

TTTACATTAGCAAATGTCGGTC had a sensor-assay potency score (higher = more potent) of -0.665.

The next test concerns the target C6orf203. Described as above. Conditions: shRNA.
The sequence TTAAACTTTTCCACCGCCGTAA showed a sensor-assay potency score (higher = more potent) of -0.414.

In turn, TTTCACTTTCAGTCTTCTCTTC yielded a sensor-assay potency score (higher = more potent) of 0.689.

Turning to TTAGTAGATTTTGTAGACCTTA, the sensor-assay potency score (higher = more potent) was -0.225.

Regarding TTCAGGACAACATCATACCGAA, the sensor-assay potency score (higher = more potent) is -0.635.

Take TATTACTTTTGAGTCTTACGGA: the sensor-assay potency score (higher = more potent) is -0.0954.

Sequence TAGAAAAATACAAGTATCGATT had a sensor-assay potency score (higher = more potent) of -1.01.

The sequence TTATAGTTTTTGACTACAGTAG had a sensor-assay potency score (higher = more potent) of -0.647.

These data come from the OligoGym collection.
Also: reference of the scale not given here.
